In the library only some 1.2% were active in any assay of this set; here they are far more common.
MEP2-GFP yeast: modulators of MEP2-GFP levels in yeast, primary screen, S. cerevisiae, multiplex flow cytometry, MLPCN library | S. cerevisiae MEP2-GFP strain, 3 h; 100% = DMSO control level | GFP response vs DMSO, % at 10 µM | actives 0.51% (n = 330,000) | AID 2016, 2009;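 active = GFP response versus DMSO above a set limit, roughly screen mean plus 3 SD, cut at about 180% in these data; inconclusive = fewer than 70 cells counted for a yeast strain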;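 also: median GFP fluorescence of the barcode-gated MEP2-GFP cells per well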
RPL19A TOR yeast: RPL19A-GFP expression modulators in yeast, primary screen, cell-based, S. cerevisiae, multiplex flow cytometry, MLPCN; S. cerevisiae RPL19A-GFP strain, 3 h; stronger effect = lower value; percent response vs DMSO, % at 10 µM; actives 0.3% (n = 330,000);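 active = percent response vs DMSO below 50%; inconclusive = fewer than 70 events counted for the yeast strain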;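 also: median channel GFP fluorescence of the barcoded RPL19A-GFP strain; lower means less RPL19A-GFP as with rapamycin TOR inhibition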
AGP1-GFP MLPCN: modulators of AGP1-GFP expression in yeast TOR pathway, primary screen, cell-based, multiplex flow cytometry, S. cerevisiae, MLPCN library. 3 h; GFP as percent of DMSO wells. GFP response vs DMSO, % at 10 µM. actives 0.02% (n = 320,000);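 active = GFP response relative to DMSO above a set limit, near screen average plus 3 SD, cut at about 150% in these data; inconclusive = fewer than 70 cells counted for the yeast strain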;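 also: median GFP channel fluorescence of the gated AGP1 strain per well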
CIT2-GFP yeast: modulators of CIT2-GFP expression in yeast, primary screen, S. cerevisiae, GFP fusion, multiplex flow cytometry, MLPCN library. S. cerevisiae CIT2-GFP strain, 3 h; 100 means same as DMSO wells. GFP response vs DMSO, % at 10 µM. actives 0.065% (n = 320,000). AID 2029, 2009;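 active = GFP response relative to DMSO above a set limit, near the screen mean plus 3 SD, cut at about 150% in these data; inconclusive = Fewer than 70 cells measured for a yeast strain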;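 also: ratio of well median GFP fluorescence to mean of DMSO wells on the plate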
LAP4 TOR yeast: modulators of LAP4-GFP expression in yeast, primary screen, S. cerevisiae, multiplex flow cytometry, MLPCN library. 3 h; median GFP as percent of DMSO wells. GFP response vs DMSO, % at 10 µM. actives 0.34% (n = 320,000);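 active = GFP response vs DMSO above a set limit, about the screen mean plus 3 SD, cut at about 150% in these data; inconclusive = under 70 cell events counted for the yeast strain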
Pemphigus Ab inh: inhibitors of pemphigus antibody binding to DSG3, primary screen, biochemical, bead-based, flow cytometry, scFv-GFP; DSG3-coupled beads, scFv-anti-DSG3-GFP binding; stronger effect = lower value; binding (percent of control), % at 10 µM; actives 0.48% (n = 310,000);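 active = binding more than 3 SD below its plate's average and above zero; inconclusive = below that plate limit but binding exactly zero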;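 also: hits lower antibody fragment binding to DSG3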
Target sequence (P32926 whole entry, looked up, the tested form may be a part): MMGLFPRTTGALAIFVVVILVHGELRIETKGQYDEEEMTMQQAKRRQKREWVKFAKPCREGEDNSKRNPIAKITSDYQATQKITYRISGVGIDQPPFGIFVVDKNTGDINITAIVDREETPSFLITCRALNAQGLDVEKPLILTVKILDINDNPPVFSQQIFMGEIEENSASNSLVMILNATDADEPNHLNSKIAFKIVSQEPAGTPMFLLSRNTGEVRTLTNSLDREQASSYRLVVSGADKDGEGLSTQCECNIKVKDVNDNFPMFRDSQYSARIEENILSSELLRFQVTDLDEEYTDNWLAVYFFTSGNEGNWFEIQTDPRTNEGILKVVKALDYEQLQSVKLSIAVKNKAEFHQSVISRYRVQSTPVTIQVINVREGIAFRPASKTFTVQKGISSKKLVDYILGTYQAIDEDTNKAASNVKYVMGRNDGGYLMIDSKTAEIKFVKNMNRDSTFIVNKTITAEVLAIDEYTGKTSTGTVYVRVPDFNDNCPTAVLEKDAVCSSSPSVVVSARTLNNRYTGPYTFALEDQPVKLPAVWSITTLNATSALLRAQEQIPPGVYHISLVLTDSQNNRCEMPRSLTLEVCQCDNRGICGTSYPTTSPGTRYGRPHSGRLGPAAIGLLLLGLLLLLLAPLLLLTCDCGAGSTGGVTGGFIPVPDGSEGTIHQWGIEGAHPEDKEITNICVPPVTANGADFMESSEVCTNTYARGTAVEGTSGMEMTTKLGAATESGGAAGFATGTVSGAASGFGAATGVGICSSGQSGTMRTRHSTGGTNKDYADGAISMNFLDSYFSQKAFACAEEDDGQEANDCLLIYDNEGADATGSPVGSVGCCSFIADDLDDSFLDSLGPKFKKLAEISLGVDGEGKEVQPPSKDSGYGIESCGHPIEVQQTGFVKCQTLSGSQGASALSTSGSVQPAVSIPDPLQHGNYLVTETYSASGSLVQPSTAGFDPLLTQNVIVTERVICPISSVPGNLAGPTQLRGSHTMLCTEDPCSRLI
LAP4 cherry2: LAP4-GFP expression modulators in yeast, confirmation, cell-based, second cherry pick, flow cytometry. shares compounds with LAP4 TOR yeast. S. cerevisiae LAP4-GFP strain, 3 h. GFP response vs DMSO, % at 10 µM. actives 20% (n = 590). AID 2621, 2010;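 active = GFP signal as percent of the solvent control above about 150%, meaning raised reporter expression, limit read from the data; inconclusive = fewer than 70 cells counted in the well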
MEP2 cherry2: modulators of MEP2-GFP levels in yeast, confirmation, S. cerevisiae, flow cytometry GFP, second cherry picks. shares compounds with LAP4 TOR yeast. S. cerevisiae MEP2-GFP strain, 3 h. GFP response vs DMSO, % at 10 µM. actives 10% (n = 590). AID 2622, 2010;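 active = GFP signal above 150% of the solvent control wells, that is a rise of more than half; inconclusive = fewer than 70 yeast cells counted in the well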;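 also: median channel GFP fluorescence of all gated yeast cells per well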
RPL19A-GFP pick2: RPL19A-GFP modulators in TOR pathway yeast, confirmation, cell-based, S. cerevisiae, flow cytometry, second cherry pick | shares compounds with LAP4 TOR yeast | S. cerevisiae RPL19A-GFP strain, 3 h; stronger effect = lower value; 100% means same as DMSO wells | GFP response vs DMSO, % at 10 µM | actives 3% (n = 590) | AID 2623, 2010;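 active = under 65% GFP response relative to DMSO; inconclusive = yeast strain with under 70 measured events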;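 also: median GFP channel fluorescence per well over the all cells gate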
CIT2 GFP CP2: modulators of CIT2-GFP expression in yeast, confirmation, flow cytometry, second cherry pick, single plex. S. cerevisiae CIT2-GFP strain, 3 h; DMSO control wells read 100%. shares compounds with LAP4 TOR yeast. GFP response vs DMSO, % at 10 µM. AID 2624, 2010. actives 8% (n = 590);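 active = GFP response vs DMSO above about 150%, limit read from the data; inconclusive = fewer than 70 events counted for a yeast strain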;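 also: median green fluorescence per well over all gated yeast cells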
AGP1 GFP CP2: AGP1-GFP expression modulators, hit retest, confirmation, cell-based, flow cytometry, S. cerevisiae, cherry pick set 2. shares compounds with LAP4 TOR yeast. S. cerevisiae AGP1-GFP strain, 3 h. percent response vs DMSO, % at 10 µM. 590 tested, under 10 active;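 active = over 150 percent of DMSO response; inconclusive = yeast strain measured with under 70 events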;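 also: median GFP channel fluorescence over all cells without mother daughter split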
Yeast autofluor: compound autofluorescence in yeast s288c, dose response, artefact control for yeast TOR pathway GFP screen, s288c strain | 610 tested, under 10 active | shares compounds with LAP4 TOR yeast | S. cerevisiae s288c, 520 nm autofluorescence, flow cytometry, 3 h; stronger effect = higher value; zero means same as solvent-only cells | fluorescence change (kMESF span) at 33 µM;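 active = fluorescence span over the dose series, or activity score, above about 33, limit read from the data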
s288c autofl DR: autofluorescence of compounds in yeast s288c, dose response, artefact control for yeast TOR pathway GFP screen, primary hits, KU SAR, s288c parental; shares compounds with LAP4 TOR yeast; S. cerevisiae s288c parental, compound autofluorescence, flow cytometry, 3 h; fluorescence change (span) at 33 µM; 110 tested, under 10 active; AID 488829, 2010;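 active = fluorescence change span, or the activity score built from it, above 25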
TORC1 bypass gr: wild-type yeast growth inhibition sparing TORC1 bypass cells, mechanism study for yeast TOR pathway GFP screen, BY4741 wild type, TORC1 bypass strain; shares compounds with LAP4 TOR yeast; S. cerevisiae BY4741 spot growth rating, 48-72 h; stronger effect = lower value; growth rating (0-3) at 30 µM; 120 tested, under 10 active;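 active = growth rating at most 1 for wild type yeast while the TORC1 bypass strain still grows fully, rated 3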
Numbers stand for hits; i = inactive; ? = inconclusive; nt = no result shown.

SMILES	MEP2-GFP yeast	RPL19A TOR yeast	AGP1-GFP MLPCN	CIT2-GFP yeast	LAP4 TOR yeast	Pemphigus Ab inh	Yeast autofluor	others
C[C@]12C=C[C@H](O)CC1=CCC1C2CC[C@@]2(C)C1CCC21OCCO1 (some centres not stated)	i	i	i	i	196.7	i	nt	LAP4 cherry2=i;MEP2 cherry2=i;RPL19A-GFP pick2=i;CIT2 GFP CP2=i;AGP1 GFP CP2=i
COc1ccc(N2CCN(C(=O)c3ccc(Br)cc3)CC2)c([N+](=O)[O-])c1	i	i	i	i	198.6	nt	i
CCN1CCN(C(=O)c2ccc(C)c(S(=O)(=O)Nc3cccc(C)c3)c2)CC1	i	i	i	166	i	i	nt	LAP4 cherry2=i;MEP2 cherry2=i;RPL19A-GFP pick2=i;CIT2 GFP CP2=i;AGP1 GFP CP2=i
CCOC(=O)CSC1=NC(=O)/C(=C\c2ccc(Cl)cc2)S1	i	i	i	i	184	?	i	s288c autofl DR=i;TORC1 bypass gr=i
CC(C)Oc1ccccc1C1CC(=O)Nc2cc3c(cc21)OCCO3 (configuration not stated)	i	i	i	i	i	i	nt
CCn1c(SCC(=O)N2CCC(C)CC2)nc2c(c1=O)SCC2	i	i	i	i	i	i	nt
O=C(COC(=O)c1ccc(O)cc1)c1ccc2c(c1)OCCO2	nt	nt	nt	nt	nt	i	nt
CCOc1ccc(S(=O)(=O)N2CCN(CC)CC2)cc1NC(=O)c1ccccc1F	i	i	i	i	i	i	nt
O=c1[nH]c(-c2ccc(Cl)cc2)cs1	i	i	i	i	i	i	i	LAP4 cherry2=i;MEP2 cherry2=i;RPL19A-GFP pick2=i;CIT2 GFP CP2=i;AGP1 GFP CP2=i
N#CC(=C1NC(=O)c2ccccc21)c1nc2ccccc2n1CCO	nt	nt	nt	nt	nt	i	nt
COc1ccc(NC2=C(Cl)C(=O)N(CCc3ccccc3)C2=O)cc1	i	i	i	i	i	i	i
O=C(N[C@@H](Cc1ccccc1)C(=O)CCl)OCc1ccccc1	i	i	i	i	151	i	nt	LAP4 cherry2=i;MEP2 cherry2=i;RPL19A-GFP pick2=i;CIT2 GFP CP2=i;AGP1 GFP CP2=i
Nc1nc(NCCN2CCOCC2)nc(Nc2cccc(F)c2)c1[N+](=O)[O-]	nt	nt	nt	nt	nt	nt	nt	s288c autofl DR=i;TORC1 bypass gr=i
Oc1ccc(N=Nc2ccc3c(c2)OCCO3)c2cccnc12	i	i	i	i	i	i	nt
CC(=O)Nc1ccc(S(=O)(=O)c2ccnc3cc(Cl)ccc23)cc1	nt	nt	nt	nt	nt	i	nt
CC(=O)C(Cl)C(=O)Nc1ccccc1 (configuration not stated)	nt	nt	nt	nt	nt	i	nt	LAP4 cherry2=i;MEP2 cherry2=i;RPL19A-GFP pick2=i;CIT2 GFP CP2=i;AGP1 GFP CP2=i
CCOc1ccc(Cn2nnc(C(=O)Nc3cc(OC)cc(OC)c3)c2N)cc1	i	i	i	i	i	i	nt
O=Nc1ccc(O)c2ncccc12	i	i	i	i	i	i	nt
Cc1cc(C)c(NC(=O)COc2nc3ccccc3nc2C)c(C)c1	i	i	i	i	i	i	nt
Cn1c(CNC(=O)c2ccc(Cl)c(Cl)c2)nnc1SCC(=O)Nc1sc2c(c1C#N)CCCC2	i	i	i	i	i	i	nt
COc1ccc(-c2cc(=O)c3c(OC)c(OC)c(OC)c(OC)c3o2)cc1OC	i	i	i	i	234	i	nt	LAP4 cherry2=i;MEP2 cherry2=i;RPL19A-GFP pick2=i;CIT2 GFP CP2=i;AGP1 GFP CP2=i
NC(=O)c1ccc(NC(=O)COC(=O)c2ccc(Cl)nc2)cc1	i	i	i	i	i	i	nt
C[C@@H]1CN([C@@H](C)CO)C(=O)CCCn2cc(nn2)CO[C@H]1CN(C)S(=O)(=O)c1cn(C)cn1	nt	nt	nt	nt	nt	i	nt
Fc1ccc(Nc2nc(-c3cccnc3)cs2)cc1	i	i	i	i	i	i	nt	LAP4 cherry2=i;MEP2 cherry2=i;RPL19A-GFP pick2=i;CIT2 GFP CP2=i;AGP1 GFP CP2=i
O=c1cc(-c2ccccc2)cc(-c2ccccc2)n1O	i	i	i	i	194	i	i	LAP4 cherry2=i;MEP2 cherry2=189;RPL19A-GFP pick2=i;CIT2 GFP CP2=i;AGP1 GFP CP2=i
COc1ccc(N2CCN(C(=O)c3ccc(C)cc3)CC2)c([N+](=O)[O-])c1	i	i	i	i	i	i	nt
COc1ccccc1C(=O)Nc1ccc(Br)cc1C	i	i	i	i	187.8	i	nt	LAP4 cherry2=i;MEP2 cherry2=i;RPL19A-GFP pick2=i;CIT2 GFP CP2=i;AGP1 GFP CP2=i
Cn1c(C(O)c2ccccc2)nc(Cl)c1Cl (configuration not stated)	i	i	i	i	i	i	nt
